From PubChem BioAssay (NCATS) come the findings set out here.

Molecules are shown by their SMILES. Several values for one entry are separate records, joined by “and”; a condition that tells them apart may be missing. Equal entries are not always repeated. Records with an inconclusive call do not appear. Activity calls are given as the source filed them. Calls follow the shape of the dose curve; as a rule, active = well fitted activation curve with a large enough effect; inconclusive = small, poorly fitted or top-dose-only effect; inactive = no such curve, though single readings can be large or run the other way.
Potency is read from the fitted curve at half-maximal effect.

Sequence of Cellular tumor antigen p53 (Homo sapiens) (P04637 whole entry, looked up): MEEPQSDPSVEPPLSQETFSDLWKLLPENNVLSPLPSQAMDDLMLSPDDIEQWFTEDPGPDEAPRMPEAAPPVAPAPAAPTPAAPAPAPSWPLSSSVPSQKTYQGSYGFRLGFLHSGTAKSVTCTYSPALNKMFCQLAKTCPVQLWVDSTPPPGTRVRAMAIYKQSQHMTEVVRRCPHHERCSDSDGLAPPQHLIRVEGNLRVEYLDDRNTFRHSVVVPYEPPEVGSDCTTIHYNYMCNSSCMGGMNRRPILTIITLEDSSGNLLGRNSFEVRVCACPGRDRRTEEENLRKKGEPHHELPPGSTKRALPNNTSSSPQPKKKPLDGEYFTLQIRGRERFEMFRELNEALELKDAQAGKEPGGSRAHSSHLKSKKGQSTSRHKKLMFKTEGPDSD

For the assay, the target named is Cellular tumor antigen p53 (Homo sapiens) (UniProt P04637). As to the kind of experiment: Primary qHTS for small molecule compounds that upregulate eGFP-tagged delta133p53alpha (in N-terminal) cells. (AID 2060322). Also: nearly all actives have a fitted effect of over 75% in size.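 As to activation: series mostly up to about 56 µM; 0% = DMSO vehicle and 100% = reference activator.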 Particulars: NCI-H358 eGFP-delta133p53alpha fluorescence, 24 h; activation: active compounds read high. An outline of the steps:
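NCI-H358 cells pre-induced 24 h with 10 ng/ml doxycycline to express N-terminal eGFP-delta133p53alpha, then dosed 24 h at 37C without doxycycline; fixed, Hoechst-stained, GFP intensity by laser scanning cytometry, normalized to DMSO (0%) and 57.5 uM 5-azacytidine (100%).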
Take `C#C[C@]1(O)C=C[C@@H]2[C@@H]3CCC4=CC(=O)CC[C@@H]4[C@H]3CC[C@@]21CC`: the activation was -3.53% (inactive).
The same measure, in the same setting: the same measure for `C[C@H]([C@H](O)CCC(C)(C)O)[C@H]1CC[C@@]2(O)C3=CC(=O)[C@@H]4C[C@@H](O)[C@@H](O)C[C@]4(C)[C@@H]3CC[C@]12C`: -1.72% (inactive); for `O=C1CCC[C@@H]2[C@H]3CCCN4CCC[C@@H](CN12)[C@@H]34`: 30.7% (inactive).
The same measure, in the same setting: the same measure for `C[C@H]1CCCC=CC2C[C@H](O)C[C@@H]2[C@H](O)C=CC(=O)O1` (some centres undefined): 23.5% (inactive); for `COC1CC(=C(c2cccs2)c2cccs2)C[N+](C)(C)C1` (centres undefined): -5.86% (inactive); for `Cc1c(C(=O)c2cccc3ccccc23)c2cccc3c2n1[C@H](CN1CCOCC1)CO3`: 12.1% (inactive).
For the compound `CCC(=O)O[C@@H]1C=C2CCC3C(CCC4(C)C3CC[C@@H]4OC(=O)CC)C2CC1` (some centres undefined), the activation is 6.21% (inactive).
Turning to `CCN(CC)CCOC(=O)C(O)(c1ccccc1)c1ccccc1`, the activation is 20.9% (inactive).
The same measure, in the same setting: the same measure for `c1ccc2c(c1)Nc1ccccc1S2`: 13% (inactive) and 14.2% (inactive); for `O=[N+]([O-])c1cc([As](=O)(O)O)ccc1O`: 9.21% (inactive).
On to `O=C(O)COc1nc(Cl)c(Cl)cc1Cl`, for which the activation was 6.21% (inactive).
On the same count and under the same terms, the same measure for `CC1=C2C[C@@H]3[C@@H](CC=C4C[C@@H](O)CC[C@@]43C)[C@@H]2CC[C@]12O[C@H]1C[C@H](C)CN[C@H]1[C@H]2C`: 14% (inactive).
On the same count and under the same terms, to `CC(O)CN1CCN(CC(=O)[O-])CCN(CC(=O)[O-])CCN(CC(=O)[O-])CC1.[Gd+3]` (centres undefined) belongs -12.6% (inactive); to `C[C@]12CCC(=O)C(O)=C1CC[C@@H]1[C@H]3CCC(=O)[C@@]3(C)CC[C@@H]12`, -8.48% (inactive); to `ClCCN1CCCC1`, 4.18% (inactive).
In the case of `CC1Sc2c(C(=O)O)c(=O)c3cc(F)c(N4CCNCC4)cc3n21` (centres undefined), the activation is -8.47% (inactive).
With `C#CC(O)(C=CCl)CC` (centres undefined), the activation is 19.8% (inactive).
Take `COC(C)(C)CCCC(C)C/C=C/C(C)=C/C(=O)OC(C)C` (centres undefined): the activation is -11.9% (inactive).
Still for that read-out and setting: the same measure for `CN1CC[C@]23c4c5ccc(O)c4O[C@H]2[C@@H](O)CC[C@H]3[C@H]1C5`: 14.1% (inactive); for `CC1OC(C)OC(C)O1` (centres undefined): 6.21% (inactive); for `C[C@]12Cc3cn[nH]c3C[C@@H]1CC[C@@H]1[C@H]2CC[C@@]2(C)[C@H]1CC[C@]2(C)O`: -11.9% (inactive).
`C[C@]12COC(=O)C[C@@H]1CC[C@@H]1[C@H]2CC[C@@]2(C)[C@H]1CC[C@]2(C)O`: the activation was -15.3% (inactive).
In the case of `CC(=O)[O][Hg][c]1ccccc1`, the Potency is 8.71 µM (active).
On to `CN1CCN(C(=O)O[C@H]2c3nccnc3C(=O)N2c2ccc(Cl)cn2)CC1`, for which the activation was 11.9% (inactive) and -19.6% (inactive).
The same measure, in the same setting: the same measure for `CC(=O)OC1(c2ccccc2)CCN(CCc2ccccc2)CC1`: -10.7% (inactive).
Same read-out and setting: to `C[N+]1(CCF)[C@@H]2CC[C@H]1CC(OC(=O)C(O)(c1ccccc1)c1ccccc1)C2` (some centres undefined) belongs 5.08% (inactive).
Same read-out and setting: the same measure for `O=C(O)c1ccc(=O)[nH]c1`: 11.9% (inactive); for `CC(C)[N+](C)(CCC(C(N)=O)(c1ccccc1)c1ccccc1)C(C)C`: 27.7% (inactive).
For the compound `CCOP(=O)(NC(C)C)Oc1ccc(SC)c(C)c1` (centres undefined), the activation was 10.7% (inactive).
In the case of `C[C@](O)(CS(=O)(=O)c1ccc(F)cc1)C(=O)Nc1ccc(C#N)c(C(F)(F)F)c1`, the activation is -4.55% (inactive).
Still for that read-out and setting: the same measure for `C#CCOC(C(=O)OCCN(C)C)(c1ccccc1)c1ccccc1`: -6.21% (inactive); for `CCN(Cc1ccc(Cl)nc1)/C(=C/[N+](=O)[O-])NC`: -24.3% (inactive); for `COC(=O)[C@@H](N)CCCN/C(N)=N/[N+](=O)[O-]`: -1.69% (inactive).
Still for that read-out and setting: to `CCC(COC(=O)c1cc(OC)c(OC)c(OC)c1)(c1ccccc1)N(C)C` (centres undefined) belongs -7.34% (inactive).
As to `CCC(OC(C)=O)C(CC(C)NC)(c1ccccc1)c1ccccc1` (centres undefined), the Potency was 28.5 µM (active).
With `C[C@@H]1O[C@@H](O[C@@H]2C=C3CC[C@@H]4[C@@H](CC[C@]5(C)[C@H](c6ccc(=O)oc6)CC[C@@]45O)[C@@]3(C)CC2)[C@H](O)[C@H](O)[C@H]1O`, the activation was -11.3% (inactive).
As for `CC(C)Oc1cccc(NC(=O)c2ccccc2C(F)(F)F)c1`, the activation is -17.6% (inactive).
The same measure, in the same setting: the same measure for `Cc1cc(O)ccc1Cl`: -17.5% (inactive).
The same measure, in the same setting: to `C[C@]12CC[C@H]3[C@@H](CC=C4C[C@@H](O)CC[C@@]43C)[C@@H]1CC[C@@H]2O` belongs -16.7% (inactive).
